# Assay results reported in PubChem BioAssay (NCATS).
# Records with an inconclusive call do not appear. Calls of active or inactive are those of the source. Unless noted, calls come from the whole dose curve.
# Key:
# [1] = target: Glucocorticoid receptor (Homo sapiens) (UniProt P04150); assay: qHTS assay for small molecule antagonists of glucocorticoid receptor signaling (AID 588533; active = well fitted inhibition curve with a large enough effect in the signal ratio, with a control signal flat, not every such curve was filed as active; the % refers to the signal ratio;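 note: cells stimulated with 2 nM dexamethasone as agonist; % is set by controls: 0 for no effect and ±100 for the full control effect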)
# Sequence of Glucocorticoid receptor (Homo sapiens) (P04150 whole entry, looked up): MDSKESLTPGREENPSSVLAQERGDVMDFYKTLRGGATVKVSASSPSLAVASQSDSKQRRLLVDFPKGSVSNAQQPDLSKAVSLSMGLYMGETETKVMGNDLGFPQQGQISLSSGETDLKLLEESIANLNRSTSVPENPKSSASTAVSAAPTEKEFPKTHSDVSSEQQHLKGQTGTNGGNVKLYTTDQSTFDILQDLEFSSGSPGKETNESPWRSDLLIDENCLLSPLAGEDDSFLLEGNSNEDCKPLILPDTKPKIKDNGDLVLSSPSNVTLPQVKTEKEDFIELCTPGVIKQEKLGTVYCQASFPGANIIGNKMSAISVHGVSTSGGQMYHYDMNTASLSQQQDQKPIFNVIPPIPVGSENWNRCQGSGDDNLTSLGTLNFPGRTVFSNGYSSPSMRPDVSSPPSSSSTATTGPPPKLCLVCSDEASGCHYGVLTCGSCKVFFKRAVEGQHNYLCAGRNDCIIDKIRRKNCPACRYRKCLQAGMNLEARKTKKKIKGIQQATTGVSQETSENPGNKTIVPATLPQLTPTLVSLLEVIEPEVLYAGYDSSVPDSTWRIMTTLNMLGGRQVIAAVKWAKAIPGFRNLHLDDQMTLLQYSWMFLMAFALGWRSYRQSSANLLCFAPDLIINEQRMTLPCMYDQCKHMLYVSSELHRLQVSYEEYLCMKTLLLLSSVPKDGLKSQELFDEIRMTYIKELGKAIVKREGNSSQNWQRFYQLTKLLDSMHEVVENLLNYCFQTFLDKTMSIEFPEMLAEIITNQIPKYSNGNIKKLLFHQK
# Summary of the method: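 Antagonist-mode qHTS: compound titrations added to GRE-bla HeLa cells, then dexamethasone 2 nM final; 18 h, 37 C. CCF4 FRET fluorescence normalized to dexamethasone and DMSO; IC50 from Hill fit.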
# [2] = target: Peroxisome proliferator-activated receptor delta (Homo sapiens) (UniProt Q03181); assay: qHTS assay for small molecule agonists of peroxisome proliferator-activated receptor delta signaling (AID 588534);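 note: 0% = DMSO basal wells and 100% = positive control agonist at 10 µM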
# Sequence of Peroxisome proliferator-activated receptor delta (Homo sapiens) (Q03181 whole entry, looked up): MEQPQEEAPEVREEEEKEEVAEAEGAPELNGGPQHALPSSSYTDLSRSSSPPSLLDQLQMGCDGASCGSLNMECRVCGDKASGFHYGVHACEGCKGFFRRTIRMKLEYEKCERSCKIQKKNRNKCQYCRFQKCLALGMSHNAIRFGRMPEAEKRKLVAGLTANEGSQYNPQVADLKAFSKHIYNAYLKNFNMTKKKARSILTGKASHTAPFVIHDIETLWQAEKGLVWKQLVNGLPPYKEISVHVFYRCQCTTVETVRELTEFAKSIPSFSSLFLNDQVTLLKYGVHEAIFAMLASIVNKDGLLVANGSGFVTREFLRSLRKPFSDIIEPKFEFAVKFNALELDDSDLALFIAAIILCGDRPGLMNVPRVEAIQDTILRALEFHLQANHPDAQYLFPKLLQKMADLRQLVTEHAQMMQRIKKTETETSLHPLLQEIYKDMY
# Summary of the method: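 Fluorescence from CCF4 substrate cleavage by beta-lactamase reporter, read 2 hrs at RT, measured agonist activity. Compounds were tested with 18 hrs exposure at 37 C. Concentration-response data fitted to Hill equation.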
# [3] = target: Vitamin D3 receptor (Homo sapiens) (UniProt P11473); assay: qHTS assay for small molecule antagonists of vitamin D receptor signaling (AID 588541);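 note: receptor activated by calcitriol during compound treatment; series mostly up to about 77 µM; % is set by controls: 0 for no effect and ±100 for the full control effect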
# Sequence of Vitamin D3 receptor (Homo sapiens) (P11473 whole entry, looked up): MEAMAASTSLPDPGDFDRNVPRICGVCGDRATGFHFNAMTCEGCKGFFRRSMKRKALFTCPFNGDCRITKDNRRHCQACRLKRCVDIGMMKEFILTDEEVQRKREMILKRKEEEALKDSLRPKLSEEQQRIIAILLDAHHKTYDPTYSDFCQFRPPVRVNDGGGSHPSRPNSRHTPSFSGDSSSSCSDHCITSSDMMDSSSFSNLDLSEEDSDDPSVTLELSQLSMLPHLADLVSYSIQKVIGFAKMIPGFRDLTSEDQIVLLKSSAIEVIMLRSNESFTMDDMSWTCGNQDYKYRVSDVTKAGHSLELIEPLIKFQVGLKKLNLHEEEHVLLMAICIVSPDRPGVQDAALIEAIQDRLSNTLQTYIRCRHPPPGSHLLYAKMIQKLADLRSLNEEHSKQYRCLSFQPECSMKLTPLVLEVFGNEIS
# Summary of the method: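 Antagonist-mode beta-lactamase reporter assay: HEK293T VDR-UAS-bla cells were exposed to titrated compound alongside 1-alpha,25-dihydroxyvitamin D3 at 3 nM final for 16 h. Values were normalized to the 50 nM agonist control and DMSO basal, with IC50 and efficacy from Hill equation fits.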
# [4] = target: Vitamin D3 receptor (Homo sapiens) (UniProt P11473); assay: qHTS assay for small molecule agonists of vitamin D receptor signaling (AID 588543);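 note: 0% = DMSO basal and 100% = reference agonist control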
# Summary of the method: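 Reporter cells (HEK293T, VDR-UAS-bla) were seeded in medium with 2% charcoal-stripped serum and incubated 5 h, then compounds in concentration series were added for 16 h at 37 °C. Stimulation was scaled between DMSO basal and 50 nM 1α,25-dihydroxyvitamin D3.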
# [5] = qHTS assay for small molecule agonists of retinoid X receptor alpha signaling (AID 588544); details: HEK293T RXRa-UAS-bla, beta-lactamase reporter, 18 h; 530 nm emission;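 for activation: 0% = DMSO basal wells and 100% = reference agonist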
# [6] = target: Retinoic acid receptor RXR-alpha (Homo sapiens) (UniProt P19793); assay: as above
# Sequence of Retinoic acid receptor RXR-alpha (Homo sapiens) (P19793 whole entry, looked up): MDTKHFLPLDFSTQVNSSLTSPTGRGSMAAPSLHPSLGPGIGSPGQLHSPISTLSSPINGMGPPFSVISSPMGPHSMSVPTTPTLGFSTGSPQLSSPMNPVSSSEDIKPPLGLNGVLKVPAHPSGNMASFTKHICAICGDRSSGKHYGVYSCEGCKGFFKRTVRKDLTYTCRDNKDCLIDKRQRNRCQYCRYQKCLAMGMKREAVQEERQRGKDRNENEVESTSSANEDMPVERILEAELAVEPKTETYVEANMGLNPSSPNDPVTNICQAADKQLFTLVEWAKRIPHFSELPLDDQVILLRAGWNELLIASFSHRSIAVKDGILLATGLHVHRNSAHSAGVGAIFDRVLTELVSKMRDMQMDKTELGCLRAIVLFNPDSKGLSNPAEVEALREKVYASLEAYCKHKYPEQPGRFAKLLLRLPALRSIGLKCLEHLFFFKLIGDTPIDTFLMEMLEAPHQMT
# [7] = target: Thyroid hormone receptor beta (Homo sapiens) (UniProt P10828); assay: qHTS assay for small molecule agonists of thyroid hormone receptor beta signaling (AID 588545)
# Sequence of Thyroid hormone receptor beta (Homo sapiens) (P10828 whole entry, looked up): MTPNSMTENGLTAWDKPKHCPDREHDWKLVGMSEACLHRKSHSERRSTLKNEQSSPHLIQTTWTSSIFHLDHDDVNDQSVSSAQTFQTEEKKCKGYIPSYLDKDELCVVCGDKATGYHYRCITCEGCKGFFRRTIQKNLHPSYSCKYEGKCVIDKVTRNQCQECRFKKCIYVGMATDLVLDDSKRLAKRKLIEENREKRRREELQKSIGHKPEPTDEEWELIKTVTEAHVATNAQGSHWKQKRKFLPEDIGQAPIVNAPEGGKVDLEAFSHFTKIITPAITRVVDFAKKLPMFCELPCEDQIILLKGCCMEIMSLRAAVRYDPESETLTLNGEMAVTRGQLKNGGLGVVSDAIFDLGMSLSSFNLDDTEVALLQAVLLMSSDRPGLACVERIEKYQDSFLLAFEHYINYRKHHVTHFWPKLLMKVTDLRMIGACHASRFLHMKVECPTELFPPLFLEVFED
# Summary of the method: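 Agonist activity was read as beta-lactamase CCF4 fluorescence (405 ex, 460/530 em), scaled between DMSO (0%) and 10 nM T3 (100%), then Hill-fitted for EC50 and efficacy. HEK 293 TR-UAS-bla cells in 2% charcoal/dextran FBS medium were exposed 18 h at 37 C.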
# [8] = qHTS assay for small molecule antagonists of retinoid X receptor alpha signaling (AID 588546; active = well fitted inhibition curve with a large enough effect in the signal ratio, with a control signal flat, not every such curve was filed as active; the % refers to the signal ratio;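 note: cells stimulated with 9-cis-retinoic acid as agonist; % is set by controls: 0 for no effect and ±100 for the full control effect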); details: HEK293T RXRa-UAS-bla, beta-lactamase ratio, antagonist mode; measured here: W530 green channel, cytotoxicity proxy
# Summary of the method: (§1)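 Beta-lactamase reporter inhibition, read as CCF4 fluorescence ratio (ex 405, em 460/530 nm) after 2 h at RT. HEK293T UAS-bla cells, 2500/well, were stimulated with 9-cis-RA at 500 or 100 nM final alongside test compound for 18 h at 37 C.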
# [9] = target: Retinoic acid receptor RXR-alpha (Homo sapiens) (UniProt P19793); assay: as above; details: HEK293T RXRa-UAS-bla, beta-lactamase ratio, antagonist mode
# Summary of the method: as §1
# [10] = target: Thyroid hormone receptor beta (Homo sapiens) (UniProt P10828); assay: qHTS assay for small molecule antagonists of thyroid hormone receptor beta signaling (AID 588547; active = well fitted inhibition curve with a large enough effect in the signal ratio, with a control signal flat, not every such curve was filed as active; the % refers to the signal ratio;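 note: cells stimulated with 0.4 nM T3 agonist during compound exposure; series mostly up to about 77 µM; % is set by controls: 0 for no effect and ±100 for the full control effect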); details: TR-UAS-bla HEK293, beta-lactamase ratio, antagonist mode, 18 h
# Summary of the method: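 Inhibition of T3-driven (0.4nM final) beta-lactamase reporter activity was measured over 0.59 nM to 92 uM compound after 18 h at 37 C. The cells were GripTite HEK293 TR-UAS-bla in charcoal/dextran-stripped serum, with CCF4 ratio read-out and IC50 from Hill fits.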
# [11] = qHTS assay for environmental chemicals that activate the Aryl hydrocarbon Receptor (AhR) signaling pathway (AID 651777; active = well fitted curve in the direction sought with a large enough effect; an effect the other way counts as inactive or inconclusive; note: % of control where 0% means no effect; nearly all actives have a fitted effect of over 15% in size); details: 1A2-DRE human hepatoma cells, luciferase, 24 h; activation: stronger effect = higher value
# Summary of the method: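 Concentration–response screening used 1,200 1A2-DRE cells per well, 24 hr compound exposure (37 C, 5% CO2), and One-Glo luminescence as the AhR-driven CYP1A2 reporter signal.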
# [12] = target: Peroxisome proliferator-activated receptor alpha (Homo sapiens) (UniProt Q07869); assay: qHTS assay for small molecule agonists of the peroxisome proliferator-activated receptor alpha (PPARalpha) signaling pathway (AID 651778; active = well fitted curve in the direction sought with a large enough effect; an effect the other way counts as inactive or inconclusive; note: % of control where 0% means no effect); details: PathHunter PPARalpha complementation, chemiluminescence, 6 h; max response: stronger effect = higher value
# Sequence of Peroxisome proliferator-activated receptor alpha (Homo sapiens) (Q07869 whole entry, looked up): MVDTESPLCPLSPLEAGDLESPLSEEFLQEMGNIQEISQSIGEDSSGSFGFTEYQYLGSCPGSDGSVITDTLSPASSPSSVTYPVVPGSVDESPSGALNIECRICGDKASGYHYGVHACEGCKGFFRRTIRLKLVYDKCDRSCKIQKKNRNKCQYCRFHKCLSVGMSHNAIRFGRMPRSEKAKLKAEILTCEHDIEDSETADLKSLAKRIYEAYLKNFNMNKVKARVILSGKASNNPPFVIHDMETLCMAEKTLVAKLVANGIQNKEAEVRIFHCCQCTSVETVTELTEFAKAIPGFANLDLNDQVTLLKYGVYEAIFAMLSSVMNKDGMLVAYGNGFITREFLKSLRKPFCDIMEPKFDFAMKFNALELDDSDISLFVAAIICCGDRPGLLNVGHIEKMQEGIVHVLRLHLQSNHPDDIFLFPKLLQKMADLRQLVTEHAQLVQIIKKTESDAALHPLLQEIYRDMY
# Summary of the method: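 Chemiluminescence from complemented enzyme reported PPARalpha activation in cells after 6 hr of compound treatment at 37 C. The detection reagent was incubated for 60 min at room temperature, and compounds were scored as agonists.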
# [13] = qHTS assay for small molecule agonists of the antioxidant response element (ARE) signaling pathway measured by Nrf2-dependant transcriptional activity (AID 720636; active = well fitted curve in the direction sought with a large enough effect in the repeat runs; an effect the other way counts as inactive or inconclusive;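 note: HepG2 cells with an ARE-driven luciferase reporter; % of control where 0% means no effect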)
# Summary of the method: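 Attachment 6 hr at 37 C, then compound versus DMSO vehicle for 16 hr in ARE-luc HepG2 cells (1% dialyzed FBS); luminescence recorded 30 min after ONE-Glo addition at room temperature.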
# [14] = qHTS assay for small molecule agonists of the antioxidant response element (ARE) signaling pathway measured by Nrf2-dependant transcriptional activity - cell viability counter screen (AID 720653; active = well fitted curve in the direction sought with a large enough effect in the repeat runs; an effect the other way counts as inactive or inconclusive; note: % is set by controls: 0 for no effect and ±100 for the full control effect); details: ARE-bla HepG2 viability, CellTiter-Glo ATP luminescence, 16 h; max response: stronger effect = lower value
# Summary of the method: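 Cytotoxicity counter screen: intracellular ATP quantified by CellTiter-Glo luminescence in the same ARE-bla HepG2 plates, after 16 h compound exposure and a 2 h beta-lactamase substrate step.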
# [15] = qHTS assay for cell viability of HEK293 cells (AID 743288; active = well fitted curve in the direction sought with a large enough effect; an effect the other way counts as inactive or inconclusive; note: % is set by controls: 0 for no effect and ±100 for the full control effect; nearly all actives have a fitted effect of over 50% in size); details: ATP luminescence (CellTiter-Glo), 18 h; max response: stronger effect = lower value
# Summary of the method: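 HEK293 parental, 2,000 cells/well; ≥5 h pre-incubation 37 C; pintool compound addition; 18 h, 37 C; CellTiter-Glo 30 min RT; luminescence read.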
# [16] = qHTS assay for cell viability of the p53RE-bla HCT-116 cell line (AID 743292; active = well fitted curve in the direction sought with a large enough effect; an effect the other way counts as inactive or inconclusive; note: % is set by controls: 0 for no effect and ±100 for the full control effect; nearly all actives have a fitted effect of over 55% in size)
# Summary of the method: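 Compound-exposed HCT-116 (p53RE-bla) cells, 4,000 per well, were kept 16 h at 37 C following a 5 h preincubation. Cell number was estimated from total ATP by CellTiter-Glo luminescence read after 30 min at room temperature.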
# [17] = target: Nuclear receptor subfamily 1 group I member 2 (Rattus norvegicus) (UniProt Q9R1A7); assay: qHTS assay for small molecule activators of the rat pregnane X receptor (rPXR) signaling pathway (AID 651751; call rule not given here; note: 0% is about no effect); details: rPXR reporter cells, luciferase (One-Glo), 24 h
# Sequence of Nuclear receptor subfamily 1 group I member 2 (Rattus norvegicus) (Q9R1A7 whole entry, looked up): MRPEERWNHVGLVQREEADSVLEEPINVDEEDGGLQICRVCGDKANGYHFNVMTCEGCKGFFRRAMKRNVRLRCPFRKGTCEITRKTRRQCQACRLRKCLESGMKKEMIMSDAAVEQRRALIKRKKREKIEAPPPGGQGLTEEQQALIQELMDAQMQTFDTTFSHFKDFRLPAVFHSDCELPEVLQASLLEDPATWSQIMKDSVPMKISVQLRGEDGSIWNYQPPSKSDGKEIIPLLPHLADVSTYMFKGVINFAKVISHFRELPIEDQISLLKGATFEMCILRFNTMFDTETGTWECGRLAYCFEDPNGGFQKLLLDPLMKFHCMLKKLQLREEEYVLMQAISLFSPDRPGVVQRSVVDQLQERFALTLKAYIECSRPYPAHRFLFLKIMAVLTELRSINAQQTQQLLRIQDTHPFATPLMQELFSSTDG
# [18] = qHTS assay for small molecule activators of the p53 signaling pathway (AID 651743; active = well fitted activation curve with a large enough effect in the signal ratio, not every such curve was filed as active; the % refers to the signal ratio; note: series mostly up to about 92 µM; % of control where 0% means no effect); details: HCT-116 p53RE-bla, beta-lactamase FRET ratio, 16 h; activation: stronger effect = higher value
# Summary of the method: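 Read-out is fluorescence intensity from the LiveBLAzer B/G FRET substrate, added for 2 hours at room temperature after HCT-116 p53RE-bla cells had been incubated with compounds for 16 hours at 37 C.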
# [19] = target: Bile acid receptor (Homo sapiens) (UniProt Q96RI1); assay: qHTS assay for small molecule agonists of farnesoid X receptor signaling (AID 588527); details: HEK293T FXR-UAS-bla, beta-lactamase ratio, 16 h; activation: stronger effect = higher value;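 note: series mostly up to about 77 µM; 0% = vehicle basal and 100% = reference agonist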
# Sequence of Bile acid receptor (Homo sapiens) (Q96RI1 whole entry, looked up): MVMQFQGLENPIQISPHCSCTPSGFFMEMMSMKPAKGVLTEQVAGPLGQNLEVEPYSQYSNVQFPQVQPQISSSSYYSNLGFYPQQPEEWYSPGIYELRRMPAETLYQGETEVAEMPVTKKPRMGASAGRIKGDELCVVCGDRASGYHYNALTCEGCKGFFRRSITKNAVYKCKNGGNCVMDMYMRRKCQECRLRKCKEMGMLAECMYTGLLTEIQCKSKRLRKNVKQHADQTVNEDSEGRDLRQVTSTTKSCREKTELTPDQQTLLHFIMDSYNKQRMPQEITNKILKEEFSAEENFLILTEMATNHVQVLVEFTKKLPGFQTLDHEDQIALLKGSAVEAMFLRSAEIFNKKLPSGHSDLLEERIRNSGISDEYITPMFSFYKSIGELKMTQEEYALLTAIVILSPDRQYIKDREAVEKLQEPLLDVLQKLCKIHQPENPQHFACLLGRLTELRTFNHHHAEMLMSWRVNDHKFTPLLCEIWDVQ
# Summary of the method: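 FXR-UAS-bla HEK293T cells (10% dialyzed FBS) preincubated 5-7 h at 37 C, then compounds at up to 92 uM for 16 h at 37 C. CCF4 beta-lactamase read-out after 2 h RT. Normalized to chenodeoxycholic acid (100 uM) and DMSO; Hill fit gave EC50 and efficacy.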
# [20] = qHTS assay for small molecule antagonists of peroxisome proliferator-activated receptor delta signaling (AID 588535); details: HEK293T PPARd-UAS-bla, beta-lactamase FRET ratio, 18 h; 460 nm channel;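 note: cells co-treated with a PPAR-delta agonist as stimulator during compound exposure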
# Summary of the method: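 HEK293T PPAR-delta-UAS-bla cells, 4000/well, 2% charcoal/dextran FBS; 5 h 37 C; cpd titration; 18 h 37 C; CCF4 2 h RT; FI 460/530 nm; Hill fit → IC50, efficacy.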
Compound,Potency [1],outcome [2],Potency [3],outcome [4],max response [5] [%],Potency [6],Potency [7],max response [8] [%],max response [9],activity change % (negative = inhibition) [10],activation [11],max response [12],Potency [13],max response [14],max response [15],Potency [16],max response [17],activation [18],activation [19],max response [20] [%]
C#CCN1C(=O)COc2cc(F)c(N3C(=O)C4=C(CCCC4)C3=O)cc21,inactive,inactive,inactive,inactive,-8.78,inactive,inactive,5.82,-8.58% (inactive),-4.79% (inactive),0.764% (inactive),-2.95% (inactive),inactive,-24.6% (inactive),-11.7% (inactive),inactive,6.57% (inactive),,,
Nc1c(Cl)c(F)nc(OCC(=O)O)c1Cl,inactive,,inactive,inactive,5.84,inactive,,-12.1,-9.36% (inactive),11.1% (inactive),1.14% (inactive),0.318% (inactive),inactive,1.18% (inactive),4.54% (inactive),inactive,-2.68% (inactive),0.955% (inactive),,
CC(C)(C)OOC(C)(C)c1ccc(C(C)(C)OOC(C)(C)C)cc1,,inactive,inactive,inactive,-9.77,inactive,inactive,-15.9,-5.44% (inactive),10.7% (inactive),0.613% (inactive),0.719% (inactive),inactive,-7.74% (inactive),-8.57% (inactive),inactive,4.08% (inactive),0.499% (inactive),3.45% (inactive),6.63
CCOP(=O)(OCC)SCSP(=S)(OCC)OCC,inactive,inactive,inactive,inactive,,,inactive,-5.91,-11.3% (inactive),,6.55% (inactive),-0.113% (inactive),inactive,-1.01% (inactive),-5.51% (inactive),inactive,,-1.69% (inactive),10.4% (inactive),-37.2
O=C(O)C(F)(F)C(F)(F)C(F)(F)C(F)(F)C(F)(F)F,inactive,inactive,inactive,inactive,6.49,inactive,inactive,3.1,-23% (inactive),8.21% (inactive),0.455% (inactive),4.72% (inactive),,3.24% (inactive),-9.96% (inactive),inactive,2.05% (inactive),-4.82% (inactive),,-15.9
CC(Oc1ccc(Cl)cc1Cl)C(=O)O (centres undefined),inactive,,inactive,inactive,11.7,inactive,inactive,2.43,1.72% (inactive),,-1.09% (inactive),0.174% (inactive),inactive,8.84% (inactive),-4.02% (inactive),inactive,-2.29% (inactive),0.243% (inactive),-0.107% (inactive),
COc1ccc(-c2ccccc2)cc1NNC(=O)OC(C)C,inactive,,inactive,inactive,,,inactive,,,,,-0.526% (inactive),inactive,-7.29% (inactive),-21.9% (inactive),inactive,-11.3% (inactive),-1.18% (inactive),1.06% (inactive),
CCOP(=O)(NC(C)C)Oc1ccc(S(C)(=O)=O)c(C)c1 (centres undefined),inactive,inactive,inactive,inactive,,,inactive,-11.4,6.87% (inactive),9.01% (inactive),1.16% (inactive),-2.16% (inactive),inactive,-4.32% (inactive),-9.88% (inactive),inactive,4.77% (inactive),0.006% (inactive),-2.2% (inactive),
COC(=O)c1ccccc1S(=O)(=O)NC(=O)N(C)c1nc(C)nc(OC)n1,inactive,inactive,,,-6.9,inactive,inactive,-8.58,-3.24% (inactive),9.61% (inactive),0.249% (inactive),-1.41% (inactive),inactive,-4.72% (inactive),-7.64% (inactive),inactive,0.907% (inactive),0.955% (inactive),1.44% (inactive),-42.2
CC(C)Oc1cc(-n2nc(C(C)(C)C)oc2=O)c(Cl)cc1Cl,inactive,inactive,inactive,inactive,,,inactive,,,-6.22% (inactive),0.842% (inactive),0.863% (inactive),inactive,-16% (inactive),-26.7% (inactive),inactive,,0.204% (inactive),1.08% (inactive),22.7
CCOP(=S)(OCC)SCn1c(=O)oc2cc(Cl)ccc21,inactive,,inactive,,,,inactive,,,,,-0.132% (inactive),,-8.7% (inactive),-28.2% (inactive),inactive,,2.68% (inactive),-2.19% (inactive),
O=C(Nc1ccccc1)Nc1cnns1,inactive,inactive,inactive,inactive,,,inactive,1.32,-46.6% (inactive),24.1% (inactive),,0.0118% (inactive),,-2.01% (inactive),-16.6% (inactive),inactive,,2.3% (inactive),-0.107% (inactive),-10.7
